Source: PubChem BioAssay (National Center for Advancing Translational Sciences (NCATS))
RECQ1 inh-1: RECQ1 (human) helicase inhibition | RECQ1 DNA unwinding, red fluorescence kinetic read | actives 0.54% (n = 240,000) | Potency, µM (highest dose often 57.3 µM), for the others: top-dose activity, negative = inhibition, hits mostly inhibitors;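 further: plate controls were vehicle for no effect and no enzyme for full effect; nearly all actives have a fitted effect of over 30% in size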
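RECQ1T1 50 nM; forked duplex (20 bp + 30-nt ss tails) 200 nM, ATP 2 mM final; pH 8.0, 2 mM MgCl2, 2.5 ug/ml poly(dI-dC); 15 min compound preincubation; discontinuous kinetic read over 2 h at RT.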
BLM helicase inh: inhibitors of human Bloom syndrome helicase BLM | recombinant BLM DNA unwinding, fluorescence dequenching | Potency, µM (top dose mostly 56.1 µM), without a hit: at the top dose activity change, negative = inhibition, hits mostly inhibitors | actives 0.2% (n = 350,000) | AID 2528;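 further: plate controls were vehicle for no effect and no enzyme for full effect; nearly all actives have a fitted effect of over 35% in size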
Target sequence (P54132 whole entry, looked up): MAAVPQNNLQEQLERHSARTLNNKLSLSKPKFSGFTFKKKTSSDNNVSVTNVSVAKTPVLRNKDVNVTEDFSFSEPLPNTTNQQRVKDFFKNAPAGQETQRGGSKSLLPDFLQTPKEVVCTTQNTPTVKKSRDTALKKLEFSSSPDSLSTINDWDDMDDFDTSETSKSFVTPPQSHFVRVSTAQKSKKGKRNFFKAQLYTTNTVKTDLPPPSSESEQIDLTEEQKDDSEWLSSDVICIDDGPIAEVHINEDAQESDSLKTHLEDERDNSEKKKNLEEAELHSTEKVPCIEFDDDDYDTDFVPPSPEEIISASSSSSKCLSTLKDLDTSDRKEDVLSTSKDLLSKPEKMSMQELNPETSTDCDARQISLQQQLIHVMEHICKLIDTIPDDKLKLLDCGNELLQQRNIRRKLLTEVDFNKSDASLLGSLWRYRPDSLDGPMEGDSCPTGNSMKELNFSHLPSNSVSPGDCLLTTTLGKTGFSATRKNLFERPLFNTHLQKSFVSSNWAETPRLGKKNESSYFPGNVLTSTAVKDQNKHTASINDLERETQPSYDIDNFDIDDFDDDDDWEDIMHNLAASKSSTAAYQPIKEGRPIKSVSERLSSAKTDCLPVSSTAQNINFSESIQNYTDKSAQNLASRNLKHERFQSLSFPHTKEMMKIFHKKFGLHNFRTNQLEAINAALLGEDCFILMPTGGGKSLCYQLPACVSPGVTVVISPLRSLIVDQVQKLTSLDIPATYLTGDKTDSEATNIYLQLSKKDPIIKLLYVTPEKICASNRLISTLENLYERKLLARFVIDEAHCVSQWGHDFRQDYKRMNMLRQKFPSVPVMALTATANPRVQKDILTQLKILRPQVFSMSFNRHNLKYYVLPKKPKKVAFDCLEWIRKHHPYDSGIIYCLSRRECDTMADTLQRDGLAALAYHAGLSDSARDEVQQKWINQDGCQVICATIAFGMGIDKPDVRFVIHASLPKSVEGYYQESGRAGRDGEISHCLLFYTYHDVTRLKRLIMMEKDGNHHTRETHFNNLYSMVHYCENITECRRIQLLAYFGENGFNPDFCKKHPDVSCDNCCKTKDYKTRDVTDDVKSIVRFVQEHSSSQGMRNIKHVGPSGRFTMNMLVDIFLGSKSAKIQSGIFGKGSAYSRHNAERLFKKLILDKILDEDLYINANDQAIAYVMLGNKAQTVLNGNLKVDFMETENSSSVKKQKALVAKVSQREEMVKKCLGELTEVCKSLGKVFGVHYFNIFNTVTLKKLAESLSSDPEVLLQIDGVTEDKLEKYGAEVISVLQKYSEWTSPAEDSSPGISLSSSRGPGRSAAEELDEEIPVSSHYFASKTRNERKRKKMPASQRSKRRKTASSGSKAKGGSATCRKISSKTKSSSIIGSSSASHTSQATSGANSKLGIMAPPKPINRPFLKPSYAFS
WRN helicase inh: WRN helicase (human) inhibition; Q14191; WRN helicase unwinding, fluorescent forked duplex, kinetic; Potency, µM (series often up to 114 µM), without a hit: at the highest dose activity change, negative = inhibition, most hits filed as inhibitors; actives 0.46% (n = 360,000); further: on the % scale 0 is the no-effect control and ±100 the full control effect; nearly all actives have a fitted effect of over 55% in size
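WRN at 20 nM final was preincubated with compound for 15 min at room temperature; reaction started with 100 nM forked duplex oligonucleotide carrying fluorophore and quencher plus 2 mM ATP (final). Unwinding followed kinetically by red fluorescence (ex 525/em 598 nm).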
FEN1 inhibitor: human FEN1 inhibition; Potency, µM (titrated, usually from 114 µM), without a hit: at the highest dose activity change, negative = inhibition, actives largely listed as inhibitors; P39748; AID 588795; Recombinant FEN1 flap cleavage, fluorescence, 15 min; actives 0.35% (n = 390,000); further: on the % scale 0 is the no-effect control and ±100 the full control effect; nearly all actives have a fitted effect of over 65% in size
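FEN1 at 10 nM, compound pretreatment for 15 min (room temperature), 50 nM final substrate to initiate; endpoint reads at 0 and 15 min; DMSO-only plates used as vehicle background.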
L3MBTL1 inh-1: blocks human L3MBTL1; Q9Y468; actives 0.66% (n = 230,000); AlphaScreen L3MBTL1–H3K9me1 peptide binding; AID 485360; Potency, µM (top dose mostly 57.1 µM), for the others: top-dose activity, negative = inhibition, actives largely listed as inhibitors; further: on the % scale 0 is the no-effect control and ±100 the full control effect; nearly all actives have a fitted effect of over 60% in size
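Displacement of a biotinylated histone H3(1-15) peptide monomethylated at Lys9 (75 nM) from L3MBTL1 (50 nM) was measured by AlphaScreen after a 30 min room-temperature compound incubation; cefsulodin titration served as intraplate control.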
RECQ1 inh conf: confirmation of human RECQ1 helicase inhibitors | shares compounds with RECQ1 inh-1 | RECQ1 helicase DNA unwinding, fluorescence | Potency, µM (series often up to 229 µM), for inactives: at the highest dose activity change, negative = inhibition, most hits filed as inhibitors | actives 28% (n = 610) | AID 2708; further: on the % scale 0 is the no-effect control and ±100 the full control effect; nearly all actives have a fitted effect of over 45% in size
ADP FP counter: ADP displacement flagged in RECQ1 inhibitor counter-screen; shares compounds with RECQ1 inh-1; Potency, µM (doses to about 228 µM), without a hit: at the top dose activity change, negative = inhibition, most hits filed as inhibitors; AID 2711; actives 27% (n = 530); ADP fluorescence polarization displacement counterscreen; further: on the % scale 0 is the no-effect control and ±100 the full control effect; nearly all actives have a fitted effect of over 45% in size
RECQ1 inh-2: RECQ1 helicase inhibition confirmed, round 2; shares compounds with RECQ1 inh-1; actives 15% (n = 1,100); recombinant RECQ1 DNA unwinding, red fluorescence; Potency, µM (highest dose often 119 µM), inactives show at the top dose activity, negative = inhibition, most hits filed as inhibitors; AID 504841; further: on the % scale 0 is the no-effect control and ±100 the full control effect; nearly all actives have a fitted effect of over 50% in size
L3MBTL1 inh-2: L3MBTL1 binding inhibition validated. shares compounds with L3MBTL1 inh-1. L3MBTL1 methyl-lysine binding inhibition, biochemical qHTS. Potency, µM, actives largely listed as inhibitors. actives 91% (n = 500). AID 540279; further: nearly all actives have a fitted effect of over 70% in size
AlphaScreen ctr2: interferes with AlphaScreen signal in L3MBTL1 counterscreen. AlphaScreen counterscreen, signal inhibition. 500 tested, under 10 active. Potency, µM (doses to about 57.1 µM), for inactives: at the top dose activity change, negative = inhibition, hits mostly inhibitors. AID 602224. shares compounds with L3MBTL1 inh-1; further: 0% is about no effect
Starred values were filed as active, the others as inactive; i = inactive; ? = inconclusive; / = not tested or not shown; [ ] = remark or other dose. Only some compounds are listed: those with a hit (about 0.99% of all), similar ones and a draw of the others. The call rests on the fitted dose curve; in most records, active means well fitted curve in the direction sought with a large enough effect; inconclusive means small, poorly fitted or top-dose-only effect, or another doubt; inactive means no such curve, though single readings can be large; an effect the other way counts as inactive or inconclusive. Potency means the concentration at half of the fitted maximal effect.

SMILES	RECQ1 inh-1	BLM helicase inh	WRN helicase inh	FEN1 inhibitor	L3MBTL1 inh-1	RECQ1 inh-2	L3MBTL1 inh-2	AlphaScreen ctr2	others
CCN(CC)Cc1c(O)c(Cl)cc2c(C)cc(=O)oc12	?	-21.0%	-9.3%[11.6 µM]	-7.4%	22.4µM*	56.2µM*	15*	3.5%
O=C(Nc1cccc(S(=O)(=O)NC2=NCCCCC2)c1)c1cc(-c2ccco2)nc2ccccc12	20µM*	?	?	-11.0%	35.5µM*	?	2.99*	2.6%
Nc1cccc(C(=O)OCC(=O)NC2CCCc3ccccc32)c1 (centres undefined)	-0.5%	-1.4%	-5.3%	14.4%	9.7%	/	/	/
CCOC(=O)c1cc(-c2ccc(N3CCOCC3)cc2)nn1-c1ccccc1C(=O)O	11.2µM*	-24.6%	?	-5.4%	14.1µM*	?	6.7*	5.4%	RECQ1 inh conf=44.7µM*;ADP FP counter=36.3%[91.9 µM]
CC1CCC2(CC1)NC(=O)N(CC(=O)Nc1sc3c(c1C(N)=O)CCC3)C2=O (centres undefined)	31.6µM*	?	50.1µM*	-29.6%	28.2µM*	?	3.77*	5.7%
COc1cc(NS(=O)(=O)c2ccc(C)cc2)c2ncccc2c1	-1.8%	-2.8%	-9.9%	-19.6%	8.8%	/	/	/
Cc1ccc(CSc2nnc(-c3ccc(NS(=O)(=O)c4ccccc4)cc3)o2)cc1	?	-4.0%	-18.7%	-6.3%	0.6%	-21.7%	/	/
CC(=O)Nc1ccc(/C(C)=N/Nc2nc(Nc3ccccc3)nc(N3CCOCC3)n2)cc1	-2.4%	-1.7%	-2.7%	-16.6%	-5.4%	/	/	/
COc1ccc2cc(C)c3nnc(SCC(=O)Nc4cc(OC)c(OC)cc4C(=O)O)n3c2c1	-2.5%	-1.4%	-7.5%	-13.2%	-0.1%	/	/	/	RECQ1 inh conf=21.2%;ADP FP counter=-7.7%
Cc1cc(C)n2c(SC/C(O)=C(\C#N)c3nc4ccccc4[nH]3)nnc2n1	?	-27.4%	?	?	15.8µM*	?	5.97*	-19.8%
Cc1cc(=O)oc2c(CN3CCC(C)CC3)c(O)c(Cl)cc12	28.2µM*	-17.1%	?	-12.9%	31.6µM*	?	10.6*	14.6%
COc1cccc(Cc2nc3ccccc3nc2SCC(=O)Nc2ccccc2F)c1	/	-3.3%	/	13.6%	/	/	/	/
COc1ccc(S(=O)(=O)N(C)CC(=O)NC2CCCC2)cc1Cl	6.3%	-2.4%	0.3%	8.3%	8.1%	/	/	/
O=C(Cc1ccc(S(=O)(=O)N2CCOCC2)s1)Nc1nc2c(s1)CCCC2	10µM*	-1.9%	35.5µM*	?	11.2µM*	?	6.7*	-22.0%
N#C/C(=C/c1cccn1-c1cccc(C(=O)O)c1)c1ccc(Cl)cc1	?	-24.7%	-9.6%[11.6 µM]	7.4%	25.1µM*	44.7µM*	23.8*	?
Cc1ccnc(NS(=O)(=O)c2ccc(NC(=O)Cc3cccs3)cc2)n1	25.1µM*	-12.7%	39.8µM*	?	31.6µM*	?	2.67*	-0.8%
CC1CCCN(S(=O)(=O)c2ccc3c(c2)CCN3C(=O)CCC(=O)O)C1 (centres undefined)	/	-0.2%	/	17.5%	/	/	/	/
COc1cc(/C=C2\SC(N)=NC2=O)ccc1OCC(=O)Nc1ccc(C)cc1	?	-16.2%	-9.4%[11.6 µM]	-20.0%	14.1%	?	/	/
